The list is not random: actives were taken first. Their share in the collection is about 21%.
CHX counter: counter-screen hit for Shiga toxin inhibitors, cycloheximide; cell reporter, cycloheximide protein synthesis inhibition counterscreen; max response, %; 300,000 compounds, 12% hits; AID 2314; in the data active = max response mostly above about 13%, no sharp cut-off; inactive = mostly below about 14%; note: read at 38.3 µM for the half of the compounds with a filed dose; 0% is about no effect
Shiga toxin inh: inhibitors of Shiga toxin in Vero cells; inhibition, % at 38.7 µM; AID 2315; 290,000 compounds, 9.2% hits; Vero cells, Shiga toxin protein synthesis inhibition reporter; in the data active = inhibition mostly above about 28%, no sharp cut-off; inactive = mostly below about 43%; note: 0% is about no effect
Pf growth 96h: P. falciparum growth inhibition at 96 hours | Potency, µM (top dose mostly 28.7 µM), for inactives: at the top dose activity change, negative = inhibition, hits mostly inhibitors | P. falciparum luciferase reporter growth, 96 h | 320,000 compounds, 6.9% hits | AID 504834; active = well fitted inhibition curve with a large enough effect; inconclusive = small, poorly fitted or top-dose-only effect, or another doubt; inactive = no such curve, though single readings can be large or run the other way; note: potency is the fitted concentration of half-maximal effect; % is set by controls: 0 for no effect and ±100 for the full control effect
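Two parasite generations (96 h, 37 C, 5% CO2) of compound exposure in infected erythrocytes (0.05% parasitemia, 2% hematocrit). Luciferase-reporter P. falciparum; decreased luminescence indicates inhibited growth, aimed at apicoplast-acting delayed death.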
Pf growth 48h: inhibits P. falciparum growth in the first generation, 48 h; Potency, µM (top dose mostly 28.7 µM), for the others: at the highest dose activity change, negative = inhibition, hits mostly inhibitors; 310,000 compounds, 5.9% hits; AID 504832; P. falciparum luciferase growth in erythrocytes, 48 h; active = well fitted inhibition curve with a large enough effect; inconclusive = small, poorly fitted or top-dose-only effect, or another doubt; inactive = no such curve, though single readings can be large or run the other way; note: potency is the fitted concentration of half-maximal effect; % is set by controls: 0 for no effect and ±100 for the full control effect
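Here the parasites carry a stable luciferase gene and grow inside erythrocytes in Albumax-based RPMI medium with compound for one erythrocytic cycle. Activity is scored as loss of luminescent signal.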
NS1 inh: inhibitors of influenza NS1 protein function; 270,000 compounds, 0.4% hits; AID 2326; Potency, µM (titrated, usually from 46.1 µM), for inactives: at the top dose activity, positive = more growth; note: potency is the fitted concentration of half-maximal effect; actives are rising curves; nearly all actives have a fitted effect of over 50% in size
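Compounds were scored for reversing the slow growth caused by influenza A NS1 in S. cerevisiae, measured by optical density at 600 nm. Assay medium contained 2% galactose at pH 6.0; NS1-free yeast of the same strain were the positive control.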
SARS PLP yeast: blocks SARS-CoV papain-like protease in a yeast assay. S. cerevisiae expressing SARS-CoV PLpro, growth rescue. Potency, µM (top dose mostly 32.9 µM), without a hit: top-dose activity, positive = growth rescue, hits mostly activators. 330,000 compounds, 0.19% hits. AID 485353; note: potency is the fitted concentration of half-maximal effect; 0% is about no effect; nearly all actives have a fitted effect of over 55% in size
The depositor's hits bear a star; [ ] = another dose, or the depositor's remark. Unless noted, calls come from the whole dose curve.

What do the screens show for `COc1cccc(NC(=O)NC2(C(F)(F)F)Oc3ccccc3O2)c1`?
CHX counter: 44.5*; Shiga toxin inh: 65.9*; Pf growth 96h: 47.3%; Pf growth 48h: inconclusive; NS1 inh: -0.3%; SARS PLP yeast: -3.6%

Results for C/C(Cn1nc([N+](=O)[O-])cc1C)=N\NC(=O)c1ccc(O)cc1O ?
CHX counter: 30.3*; Shiga toxin inh: 38.8; Pf growth 96h: -26.7%; Pf growth 48h: -20.1%; NS1 inh: 11.7%; SARS PLP yeast: -7.0%

How did CCOc1cccc(CN(C)CC2CCCN(CCc3ccc(Cl)cc3)C2)c1O (centres undefined) do in these assays?
CHX counter: 1.6; Shiga toxin inh: -8.4; Pf growth 96h: 1.47µM*; Pf growth 48h: 3.7µM*; NS1 inh: 0.0%; SARS PLP yeast: -0.2%

Results for Cc1ccc(S(=O)(=O)N2CC(C(=O)O)Oc3ccccc32)cc1 (centres undefined) ?
CHX counter: -1.0; Shiga toxin inh: 9.7; Pf growth 96h: -11.0%; NS1 inh: -0.9%; SARS PLP yeast: 2.0%

How did O=C(/C=C/c1ccc(O)c(O)c1)c1ccccc1O do in these assays?
CHX counter: 41.2*; Shiga toxin inh: 72.4*; Pf growth 96h: 9.8%; Pf growth 48h: 25.1%; NS1 inh: -74.8%; SARS PLP yeast: -3.0%

How did COC(=O)c1ccc(COC(=O)c2nn(C)c(=O)c3ccccc23)cc1 do in these assays?
CHX counter: 22.7*; Shiga toxin inh: 57.1; Pf growth 96h: 29.9%; Pf growth 48h: 21.2%; NS1 inh: -4.7%; SARS PLP yeast: -0.1%

Results for CCOc1ccc2nc(NC(=O)c3ccc(OCC4CCCO4)cc3)sc2c1 (centres undefined) ?
CHX counter: 34.6*; Shiga toxin inh: 35.8*; Pf growth 96h: inconclusive; Pf growth 48h: 8.28µM*; NS1 inh: 1.1%; SARS PLP yeast: 12.3%

Results for COc1cc(OC)c2c(-c3ccccc3)cc(=O)oc2c1C(CC(=O)N1CCN(c2ccccc2)CC1)c1ccc(N(C)C)cc1 (centres undefined) ?
CHX counter: 9.1; Shiga toxin inh: -4.5; Pf growth 96h: inconclusive; Pf growth 48h: inconclusive; NS1 inh: 1.5%; SARS PLP yeast: 0.3%

What do the screens show for `CSc1nc(-c2ccccc2)c(C#N)c(=O)[nH]1`?
CHX counter: -3.9; Shiga toxin inh: -10.0; Pf growth 96h: 48.2%; Pf growth 48h: 80.3%; NS1 inh: -5.4%; SARS PLP yeast: -0.5%

Results for COc1ccc([N+](=O)[O-])cc1Nc1c2ccccc2nc2ccccc12 ?
CHX counter: -2.9; Shiga toxin inh: -0.8; Pf growth 96h: 16.5µM*; Pf growth 48h: 11.7µM*; NS1 inh: 6.9%; SARS PLP yeast: 2.2%

What do the screens show for `O=C(CC1CC2CCC1C2)N1CCN(S(=O)(=O)c2ccccc2[N+](=O)[O-])CC1` (centres undefined)?
Pf growth 96h: 10.4µM*; Pf growth 48h: inconclusive; SARS PLP yeast: -0.8%

What do the screens show for `Cc1nnc(SCc2ccc(F)cc2)n1NC/C=C/c1ccccc1`?
CHX counter: -1.4; Shiga toxin inh: 7.8; Pf growth 96h: 5.86µM*; Pf growth 48h: -9.6%; NS1 inh: -8.7%; SARS PLP yeast: 18.4%

How did COc1ccccc1NC(=O)C(C)OC(=O)CCC1CCCCC1 (centres undefined) do in these assays?
CHX counter: -2.2; Shiga toxin inh: -5.6; Pf growth 96h: 0.3%; Pf growth 48h: inconclusive; NS1 inh: -27.3%; SARS PLP yeast: -0.6%

How did [O-][N+](CCO)(CCO)c1ncnc2nc[nH]c12 do in these assays?
NS1 inh: -3.5%

Results for COc1ccccc1OCC(O)Cn1c(=N)n(Cc2ccccc2)c2ccccc21 (centres undefined) ?
CHX counter: -7.3; Shiga toxin inh: -14.0; Pf growth 96h: inconclusive; Pf growth 48h: 9.28µM*; NS1 inh: -4.6%; SARS PLP yeast: 7.7%

Results for OCc1ccc(-c2ccc(-c3ccc(CO)s3)o2)s1 ?
CHX counter: 53.2*; Shiga toxin inh: 41.6*

What do the screens show for `COc1ccc(CCC(=O)NC2CCCCC2)cc1`?
CHX counter: 10.2; Shiga toxin inh: -15.0; Pf growth 96h: 14.7µM*; Pf growth 48h: -15.5%; NS1 inh: -2.8%

Results for CCc1c(C)sc(NC(=O)Cc2ccccc2OC)c1C(=O)N1CCOCC1 ?
CHX counter: 1.6; Shiga toxin inh: -32.9; Pf growth 96h: 24.7%; Pf growth 48h: -2.5%; NS1 inh: inconclusive; SARS PLP yeast: 2.2%

How did O=C(O)c1cccc(NS(=O)(=O)c2ccc(S(=O)(=O)N3CCOCC3)cc2)c1 do in these assays?
CHX counter: 2.7; Shiga toxin inh: 3.3; Pf growth 96h: 32.7%; Pf growth 48h: 11.7%; NS1 inh: 13.6%; SARS PLP yeast: -9.2%

Results for COc1ccccc1CNC(=O)COC(=O)CSc1ccc(C)c(C)c1 ?
Pf growth 96h: 14.6%; Pf growth 48h: inconclusive; SARS PLP yeast: 0.7%

What do the screens show for `COC(=O)c1cccc(NC(=O)Nc2ccc(Cl)cc2Cl)c1`?
CHX counter: 11.6; Shiga toxin inh: 33.3; Pf growth 96h: inconclusive; Pf growth 48h: 0.0%; NS1 inh: 2.0%; SARS PLP yeast: -0.6%

How did O=S(=O)(c1ccc2c(c1)OCCO2)N1CCC(n2nnc3cc(C(F)(F)F)ccc32)CC1 do in these assays?
CHX counter: -2.7; Shiga toxin inh: -2.8; Pf growth 96h: 20.5%; Pf growth 48h: 13.1µM*; NS1 inh: inconclusive; SARS PLP yeast: 3.4%

Results for CCn1nnc(NC(=O)c2ccc(C(C)(C)C)cc2)n1 ?
CHX counter: 36.3*; Shiga toxin inh: 35.6; Pf growth 96h: 9.6%[5.75 µM]; Pf growth 48h: 2.94µM*; NS1 inh: -75.8%; SARS PLP yeast: -3.6%

Results for O=C(/C=C/c1ccccn1)c1cc(Br)ccc1O ?
CHX counter: 9.7; Shiga toxin inh: 13.0; Pf growth 96h: -102.9%; Pf growth 48h: inconclusive; NS1 inh: -41.0%; SARS PLP yeast: -3.4%

How did CCNc1nc(NC(C)C)nc(NS(=O)(=O)c2ccc(C)cc2)n1 do in these assays?
CHX counter: -2.3; Shiga toxin inh: 1.2; Pf growth 96h: 337.9%; Pf growth 48h: -0.3%; NS1 inh: -3.1%; SARS PLP yeast: -0.1%

How did NNc1ncnc2c1cnn2-c1ccccc1 do in these assays?
CHX counter: 38.4*; Shiga toxin inh: 42.4; Pf growth 48h: inconclusive; NS1 inh: 4.8%; SARS PLP yeast: 5.2%

How did CCn1c(C)nc2cc(C(=O)NNC(=O)CCC3CCCC3)ccc21 do in these assays?
CHX counter: -0.2; Shiga toxin inh: 2.0; Pf growth 96h: 28.5%; Pf growth 48h: 13.3%; NS1 inh: -8.0%; SARS PLP yeast: 28.4%

Screening results: PubChem, National Center for Advancing Translational Sciences (NCATS)
